The full ranking holds about 24,000 sequences; the median of “enrichment r” is about 0.99, and the highest 2% start at about 3.7. Only a sample is shown.
T1: UNK ZnF1-3 (human, UniProt Q9C0B0 31-174)
T1 sequence: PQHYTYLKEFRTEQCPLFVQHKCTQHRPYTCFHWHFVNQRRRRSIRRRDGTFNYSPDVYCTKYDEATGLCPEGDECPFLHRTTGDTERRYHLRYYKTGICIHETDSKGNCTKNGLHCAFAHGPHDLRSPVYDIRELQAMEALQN

B1: 171526625_171526745_1071_3pUTR_ENSG00000117523_ENST00000495585|human|control|control (ssRNA)
RNA: GGGAGUUCUACAGUCCGACGAUCAGGUUAUAGCUGCAGCUGAAGUAGAGGCUGGAACUGAAGCUGAGACUGAGGCUGAGGCUGAAACUGGAGCUAAGGGUGAGGCUGGAACUGGAGCUGAGGUUGAGGCCAGAACUGGAGCUACAACAGAGGAUUGAGCAUCA
B2: chr13:108516651:108516652:-_ENSMUSG00000032846_ENSMUST00000105097|mus_hu|motif|central (ssRNA)
RNA: GGGAGUUCUACAGUCCGACGAUCAUCAUGCGCCAUUAAGAAGGUCUCUCGGGCUUUGCUGAGGAACUCUAUAAACUCACGGUAGUGCCGAGGACUGAUGUGUGUGAGCCGUGAGUGCGUUGUGUUGAUGUAGGCCCCGAUCGUCAACAGAGGAUUGAGCAUCA
B3: 138058577_138059462_3783_3pUTR_ENSMUSG00000041642_ENSMUST00000075164|mouse|control|control (ssRNA)
RNA: GGGAGUUCUACAGUCCGACGAUCGGCCAGGGACUUGGUGAUGUUCUUGGUAGAGCUGUCCAAUGGGGGUCCUAGGCACUCCGCAGACACGGCCUUCAUCUGUGCGGAUAGCUUGGGCUCACCCUUGAACUUGAAGUCAUCGUGCAACAGAGGAUUGAGCAUCA
B4: chr12:39756943:39756944:-_ENSG00000139116_ENST00000544797|hu_mus|hu_hu_hu_mus_False|28_38 (ssRNA)
RNA: GGGAGUUCUACAGUCCGACGAUCGGUUUGGCUGUUACCCCCAAGGGAAUCCUGCAAGAGUCUUGUCAGCUUAGAGUCUCUGUAAGGGACAUGGGUGGCCCUCUUGCUCUUGUCUCCCAAGGCGCUGAUUACAUUCCCAAGAGCCAACAGAGGAUUGAGCAUCA
B5: chr2:73467608:73467609:+_ENSG00000135624_ENST00000258091|hu_mus|FALSE|FALSE (ssRNA)
RNA: GGGAGUUCUACAGUCCGACGAUCAUCCUGGGACUUGGCUAUGUCCACUAAAGUCUUUGCUGCAGGAUGGACAACAUCGAGGAGUUUCAGAAUUGUGGCCCCAUCAUUAGAUAUUGUUGCUUUGCCUCGGCCAUCCACAAUAAGCAACAGAGGAUUGAGCAUCA
B6: chr2:160604994:160604995:+_ENSG00000136536_ENST00000409591|hu_mus|motif|central (ssRNA)
RNA: GGGAGUUCUACAGUCCGACGAUCUCUUGAAGACUCAUCCCUUCCCUCUCGCCUCCUUCUCGAGAACAAAGGUGUGCAUCGGUUUCGGAGUGAAGAAGACAACCAUGGUCCUGAAUUUCUACCUUCUGAUUCUUGGUUAAAAUUCAACAGAGGAUUGAGCAUCA
B7: chr11:64571133:64571134:-_ENSG00000133895_ENST00000312049|hu_hu|motif|central (ssRNA)
RNA: GGGAGUUCUACAGUCCGACGAUCCUGAAAAAUAAAUCUAUGUACAAAACAGGAAGAGAUCAGGCUCUUGUCACCCACUCCGGACCCUCUGCAGAUUUCCUCCGGGAUGCUCCGAGAUGGGCUGGACCUCUGGGAGGUUCCCAGCAACAGAGGAUUGAGCAUCA
B8: chr10:93459826:93459827:-_ENSMUSG00000036099_ENSMUST00000119818|mus_mus|motif|central (ssRNA)
RNA: GGGAGUUCUACAGUCCGACGAUCUCCCCACACCAGCCAGGAGGACACAAUCCAGCACGUGGGAAACAUGAUGAGCAAACGGAUGAAGGCAAACAGCAGCGAGACAUCCCAAGUGUUCGGGGUUGCCAGGGAGCAGAGCGUUGGCAACAGAGGAUUGAGCAUCA
B9: chr9:95013113:95013114:-_ENSG00000196305_ENST00000443024|hu_hu|hu_hu_hu_mus_False|1_48 (ssRNA)
RNA: GGGAGUUCUACAGUCCGACGAUCCUCAGUCAGAAAGGGCGUGUAAGGGGCCAUCAGUCUGCACAGAGAAAGCAGGACACUGAACAGGGUUUCUAGGGCCAUGACACAGUCUUCCACCCCACUCUCACCCUUUAACCUUCUGCGCAACAGAGGAUUGAGCAUCA
B10: chr16:75661828:75661829:-_ENSG00000065427_ENST00000302445|hu_hu|FALSE|FALSE (ssRNA)
RNA: GGGAGUUCUACAGUCCGACGAUCUAUUAUUUUCUAGACAGAAGUGCCAACUGUUGUGCUUUCCAGUGUAUCAGUGGUUGCUACAUUCUCCUUCUUGUCUUCGGGUUUCAUGGCAGGAAACAGAAGUACUUCCUUGAUGUUGUUCAACAGAGGAUUGAGCAUCA
B11: chr11:29608675:29608676:+_ENSMUSG00000020458_ENSMUST00000102843|mus_mus|motif|central (ssRNA)
RNA: GGGAGUUCUACAGUCCGACGAUCCUCUGUAUCAGAAGGAAGUUUUUCCUCUGCUUCUUUCGUAAGUACUUUGGGUUUAACGGUGUUGCCCAUUUCUAUUUGAGAUUCCAAAGCAGAAACAUUUGGAAGCAAUAAGGGCACCUUCAACAGAGGAUUGAGCAUCA
B12: 136535675_136535795_2550_CDS_ENSMUSG00000030213_ENSMUST00000032335|mouse|control|control (ssRNA)
RNA: GGGAGUUCUACAGUCCGACGAUCCUGAGGCUGAGAGGUCACGGCAACGGGCACAUGCAGGAUCACUGGCAAGGGCUGCAGAGAGAUUGUAGGCUGAGGGGUCCCACUAGGCACCUGAGUAGUGGCAACUACGGUGGCUGUGCUCAACAGAGGAUUGAGCAUCA
B13: chr7:102952668:102952669:+_ENSG00000105819_ENST00000453466|hu_hu|motif|central (ssRNA)
RNA: GGGAGUUCUACAGUCCGACGAUCCUGUUUAAAAUCUGGUAGUUGCUUAAUGGGACCAACAGCAGCAAUAGCUGGACUCCGGUUAUAAAUGUAUUUGGUACAUACUUCUCGAAUUGUCUCAGCAUUCACAGCAUCAAUUCUUGCCAACAGAGGAUUGAGCAUCA
B14: chr2:120799606:120799607:+_ENSG00000115109_ENST00000263713|hu_hu|motif|central (ssRNA)
RNA: GGGAGUUCUACAGUCCGACGAUCGUACAUAAUCUGAUCAAACAACUCUUGUCCUUUGGCUUUUUUUGGCAAGUCCACACGGACAUCAGUACCAUCCAGAAGGGACACCCGACACGUGAUGAUGGACUUAGAAUCUCCAGCUGCCAACAGAGGAUUGAGCAUCA

target: T1, UNK ZnF1-3; test: nsRBNS (natural sequence RNA bind-n-seq); RBNS binding buffer (assumed for nsRBNS): 25 mM Tris pH 7.5, 150 mM KCl, 3 mM MgCl2, 0.01% Triton X-100, 500 ug/ml BSA, 20 U/ml SUPERase-In, 4 C; UNK is unkempt and MSI1 is Musashi-1; names of the RNAs are library labels; protein concentration not given here; high values mean tight binding

Binder | binding signal
B1 | 2.07 enrichment R
B2 | 0.756 enrichment R
B3 | 0.657 enrichment R
B4 | 0.802 enrichment R
B5 | 0.992 enrichment R
B6 | 0.976 enrichment R
B7 | 0.877 enrichment R
B8 | 2.05 enrichment R
B9 | 0.937 enrichment R
B10 | 0.567 enrichment R
B11 | 0.539 enrichment R
B12 | 1.73 enrichment R
B13 | 1.15 enrichment R
B14 | 0.976 enrichment R

Source: article PMC12136788
